Among the data in PubChem BioAssay (NCI) are growth values, retold here.

This is part of a sample that, as a whole, favours compounds with a hit. Of some 83,000 tested, about 20% had one in any assay.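 Note: values are percent growth. 100 is the growth of untreated cells, values between 100 and 0 indicate rising inhibition; between -100 and 0 indicates cell death.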 Unmarked numbers belong to inactive results. Active and inactive are the calls of the source. The calls were made as follows: active = growth percent below 10; inactive = the rest.

The first assay has as its system MCF7 breast. Kind of assay: NCI-60 one-dose screen, 48 h (100 = growth as untreated, 0 = no growth, -100 = all killed). Conditions: 10 µM unless noted.
With `O=C(COc1ccc(/C=C2\Oc3ccccc3C2=O)cc1)Nc1nc2c(s1)CCCC2`, the growth is 82.5%. With `O=[N+]([O-])c1ccc(OCCO)cc1`, the growth is 94.3%. Still for that read-out and setting: in the case of `Cn1cc2c(c1)-c1nc(Nc3ccccc3)ncc1CC2` it was 25.2%. Still for that read-out and setting: in the case of `CC1=C(SCCC(=O)OC(C[Se]C2=C(C)C(=O)c3ccccc3C2=O)C(=O)NCCCCCC(=O)OCc2ccccc2)C(=O)c2ccccc2C1=O` (stereo not given) it was 28.2%; in that of `CC/C=C\C/C=C\C[C@H](O)C/C=C1/C(=O)C=C[C@@H]1C/C=C\CCCC(=O)O`, 23.6%; in that of `COc1cccc(Nc2nccc(Nc3ccc4[nH]ncc4c3)n2)c1`, -50.6% (active). Still for that read-out and setting: in the case of `COc1cccc(-c2nn(-c3ccccc3)cc2-c2ccnc(NCCNC(=O)c3ccccc3)c2)c1` it was 62.5%; in that of `COc1ccccc1CNCCCN1C(=O)c2ccc3c4c(ccc(c24)C1=O)C(=O)N(CCCNCCCCN)C3=O`, -45.7% (active); in that of `COc1ccc2cc(-c3cc(OC)c(OC)c(OC)c3)c(=O)oc2c1`, 37.5%.

As for `NC(=S)Nc1cccc(O)c1`, the growth is 98.8%. Same read-out and setting: in the case of `CCCCn1c(=O)c2c(nc3n2CCCN3CCc2ccc(OCC(=O)NCCN(CC)CC)cc2)n(CCCC)c1=O` it was 36.6%; in that of `COc1cc2c(cc1-c1c(C)noc1C)ncc1nc(C3CCC(F)(F)CC3)n(C3CCC(OC(F)F)CC3)c12` (stereo not given), 26.2%; in that of `CCN1CCN(c2cc(C)nc(NCc3cc(Nc4ccnc5cc(Cl)ccc45)ccc3F)n2)CC1`, 6.99% (active). On to `CCCCc1ccc(Nc2ccc(Nc3ccc(CCCC)cc3S(=O)(=O)O)c3c2C(=O)c2ccccc2C3=O)c(S(=O)(=O)O)c1`, for which the growth was 86.9%. On the same count and under the same terms, in the case of `N#Cc1c(-c2cccc(Cl)c2)cc(-c2cccc(Cl)c2)[nH]c1=O` it was 53.8%; in that of `Cc1cccc(Cc2cnc(NC(=O)/C=C/c3ccco3)s2)c1`, 14.9%. Regarding `N#CC1=C(c2ccc(Br)cc2)NC(SCC(=O)c2ccc(Br)cc2)NC1=O` (stereo not given), the growth was 101%.

With `C[C@H](NC(=O)[C@@H]1CSSC[C@@H](NC(=O)c2nc3ccccc3cc2O)C(=O)NCC(=O)N1C)c1ccccc1`, the growth was -2.09% (active). Same read-out and setting: the same measure for `Cc1c2c(c(C)c3c1oc1cc(O)ccc13)C(=O)N(CCN1CCCCC1)C2=O`: 90.3%. Same read-out and setting: in the case of `CCCCCCCCCCCCCCCCCCOc1ccc(CC(=O)OCC[N+]2(C)CCCC2)cc1` it was 90.9%. For the compound `COc1cccc(-c2nn(-c3ccccc3)cc2-c2ccnc(NCCCNC(=O)c3ccc(F)cc3)c2)c1`, the growth was 18.6%. As for `COC(=O)[C@H](CSC)N(C)C(=O)[C@@H]1CSSC[C@@H](NC(=O)c2nc3ccccc3cc2O)C(=O)NCC(=O)N1C`, the growth is 79.4%.

Turning to `COc1cccc(/C=C/C(=O)c2c(C)nc3ccccc3c2/C=C/c2ccc(C)cc2)c1OC`, the growth was 13.8%.

`COc1ccc(S(=O)(=O)NCCNc2nccc(-c3c(-c4cccc(F)c4)nc4sccn34)n2)cc1`: the growth is 17.1%. Still for that read-out and setting: the same measure for `COc1cccc(C(=O)NCCNc2cc(-c3cn(-c4ccccc4)nc3-c3cccc(OC)c3)ccn2)c1`: 56.7%; for `CCCCOc1nc2ccccc2cc1C1CNC(=O)c2ccccc2N1` (stereo not given): 21.2%; for `O=C(CCc1nnc(CN(c2ccccc2)c2ccccc2)o1)c1nc2ccccc2[nH]1`: 76%.

The test system of another assay is HCT-116 colon. The assay is described as above. Conditions: 10 µM unless noted.
Consider `O=C1N=c2cc3c(cc2=C/C1=C/c1sc(=S)n(CCc2ccc(O)cc2)c1O)OCCO3`, for which the growth is 7.52% (active). On the same count and under the same terms, the same measure for `O=Cc1c[nH]c2ccc(-c3csc4ccccc34)cc12`: 21.2%; for `O=C(Nc1ccccc1)Nc1cccc(Oc2nnc(Cl)c3ccccc23)c1`: 10.6%; for `NC(=O)c1ccc[n+]([C@@H]2O[C@H](COP(=O)([O-])OP(=O)(O)OC[C@H]3O[C@@H](n4cnc5c(N)ncnc54)[C@H](O)[C@@H]3O)[C@@H](O)[C@H]2O)c1`: 94.7%. As to `O=C1CCc2c(sc3[nH]c(=S)n(-c4ccc(OC(F)(F)F)cc4)c(=O)c23)C1`, the growth was 30.1%. In the case of `CC1(C)CC[C@]2(C(=O)N3CCOCC3)CC[C@]3(C)C(=CC[C@@H]4[C@@]5(C)CC[C@H](OC(=O)c6cccnc6)C(C)(C)[C@@H]5CC[C@]43C)[C@@H]2C1`, the growth is 31.8%. On the same count and under the same terms, in the case of `COC(=O)[C@]12CC[C@@H](C)[C@H](C)[C@@H]1C1=CC[C@@H]3[C@@]4(C)C(C=O)=C[C@@](C)(COC(=O)c5ccco5)C4=CC[C@@]3(C)[C@]1(C)CC2` it was -71.3% (active); in that of `O=[N+]([O-])c1ccc(-c2cc(-c3ccc(Nc4nc(Nc5ccc(Cl)cc5)nc(Nc5ccc(Cl)cc5)n4)cc3)no2)cc1`, 83.7%.

As to `CCCCCS(=O)(=O)Nc1ccc(C(=O)O)cc1`, the growth is 102%. Same read-out and setting: in the case of `COc1ccc(-c2ccc3c(c2)sc2nc(-c4ccc(F)cc4)cn23)cc1` it was 42.3%; in that of `NC(=N\N=C/c1ccccc1[N+](=O)[O-])/C(N)=N\N=C/c1ccccc1[N+](=O)[O-]`, 108%; in that of `O=C(COc1ccc(/C=C2\Oc3ccccc3C2=O)cc1)Nc1nc2c(s1)CCCC2`, 75.5%. On the same count and under the same terms, in the case of `O=[N+]([O-])c1ccc(OCCO)cc1` it was 103%; in that of `Cn1cc2c(c1)-c1nc(Nc3ccccc3)ncc1CC2`, 35.4%. On the same count and under the same terms, in the case of `CC1=C(SCCC(=O)OC(C[Se]C2=C(C)C(=O)c3ccccc3C2=O)C(=O)NCCCCCC(=O)OCc2ccccc2)C(=O)c2ccccc2C1=O` (stereo not given) it was 4.77% (active). `CC/C=C\C/C=C\C[C@H](O)C/C=C1/C(=O)C=C[C@@H]1C/C=C\CCCC(=O)O`: the growth is -61.1% (active). Same read-out and setting: the same measure for `COc1cccc(Nc2nccc(Nc3ccc4[nH]ncc4c3)n2)c1`: -87% (active); for `COc1cccc(-c2nn(-c3ccccc3)cc2-c2ccnc(NCCNC(=O)c3ccccc3)c2)c1`: 44.3%. Regarding `COc1ccccc1CNCCCN1C(=O)c2ccc3c4c(ccc(c24)C1=O)C(=O)N(CCCNCCCCN)C3=O`, the growth was -8.71% (active). On the same count and under the same terms, in the case of `COc1ccc2cc(-c3cc(OC)c(OC)c(OC)c3)c(=O)oc2c1` it was 46.9%; in that of `NC(=S)Nc1cccc(O)c1`, 91.6%; in that of `CCCCn1c(=O)c2c(nc3n2CCCN3CCc2ccc(OCC(=O)NCCN(CC)CC)cc2)n(CCCC)c1=O`, 36.4%.

`COc1cc2c(cc1-c1c(C)noc1C)ncc1nc(C3CCC(F)(F)CC3)n(C3CCC(OC(F)F)CC3)c12` (stereo not given): the growth is 53.9%.

`CCN1CCN(c2cc(C)nc(NCc3cc(Nc4ccnc5cc(Cl)ccc45)ccc3F)n2)CC1`: the growth was 11.8%. The same measure, in the same setting: the same measure for `CCCCc1ccc(Nc2ccc(Nc3ccc(CCCC)cc3S(=O)(=O)O)c3c2C(=O)c2ccccc2C3=O)c(S(=O)(=O)O)c1`: 106%; for `N#Cc1c(-c2cccc(Cl)c2)cc(-c2cccc(Cl)c2)[nH]c1=O`: 67.1%. Still for that read-out and setting: the same measure for `Cc1cccc(Cc2cnc(NC(=O)/C=C/c3ccco3)s2)c1`: 18.1%. On the same count and under the same terms, in the case of `N#CC1=C(c2ccc(Br)cc2)NC(SCC(=O)c2ccc(Br)cc2)NC1=O` (stereo not given) it was 96.5%. For `C[C@H](NC(=O)[C@@H]1CSSC[C@@H](NC(=O)c2nc3ccccc3cc2O)C(=O)NCC(=O)N1C)c1ccccc1`, the growth is 12.8%.

Turning to `Cc1c2c(c(C)c3c1oc1cc(O)ccc13)C(=O)N(CCN1CCCCC1)C2=O`, the growth was 67.4%. Same read-out and setting: the same measure for `CCCCCCCCCCCCCCCCCCOc1ccc(CC(=O)OCC[N+]2(C)CCCC2)cc1`: 92%; for `COc1cccc(-c2nn(-c3ccccc3)cc2-c2ccnc(NCCCNC(=O)c3ccc(F)cc3)c2)c1`: 13.1%; for `COC(=O)[C@H](CSC)N(C)C(=O)[C@@H]1CSSC[C@@H](NC(=O)c2nc3ccccc3cc2O)C(=O)NCC(=O)N1C`: 71.7%. Regarding `COc1cccc(/C=C/C(=O)c2c(C)nc3ccccc3c2/C=C/c2ccc(C)cc2)c1OC`, the growth is 8.38% (active). Turning to `COc1ccc(S(=O)(=O)NCCNc2nccc(-c3c(-c4cccc(F)c4)nc4sccn34)n2)cc1`, the growth is 19.7%. Same read-out and setting: in the case of `COc1cccc(C(=O)NCCNc2cc(-c3cn(-c4ccccc4)nc3-c3cccc(OC)c3)ccn2)c1` it was 40.9%; in that of `CCCCOc1nc2ccccc2cc1C1CNC(=O)c2ccccc2N1` (stereo not given), 15.6%. In the case of `O=C(CCc1nnc(CN(c2ccccc2)c2ccccc2)o1)c1nc2ccccc2[nH]1`, the growth was 73.6%.
